Data taken from PubChem BioAssay (EPA / NIEHS).
Calls of active or inactive are those of the source. How the source made its calls: active means hit-call score of the fitted dose curve at least 0.9, where 1 is the maximum; inactive means score below 0.9.

Columns and labels:
[1] = UKN5_HCS_SBAD2_cell_viability: Viability Assessment in the University of Konstanz (UKN) Leist Lab Neurite Outgrowth Assay in human iPSC-derived immature Dorsal Root Ganglia Neurons (UKN5) (AID 2284056)
How it was run: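 iPSC-derived immature peripheral neurons (SBAD2) seeded on Matrigel with CHIR99021, SU5402 and DAPT, dosed 1 h later for 24 h. Viability from Hoechst H-33342 and calcein-AM live staining, high-content imaging; bidirectional fit versus DMSO.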

[2] = UKN5_HCS_SBAD2_neurite_outgrowth: University of Konstanz (UKN) Leist Lab Neurite Outgrowth Assay in human iPSC-derived immature Dorsal Root Ganglia Neurons (UKN5) (AID 2284070); settings: actives raise or lower the signal
How it was run: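 Neurite area from calcein-AM high-content images after 24 h exposure (staining included), with H-33342 for viability, fitted both directions against DMSO. Cells: thawed immature SBAD2 peripheral neurons, 100.000 cells/cm2, with CHIR99021, SU5402, DAPT; dosing 1 h after seeding.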

| Structure (SMILES) | outcome [1] | outcome [2] | AC50 [1] | AC50 [2] |
| --- | --- | --- | --- | --- |
| O=C1NC(=O)C(c2ccccc2)(c2ccccc2)N1 | inactive | inactive | – | – |
| CN(C)CCCN1c2ccccc2Sc2ccc(Cl)cc21 | – | – | 13.7 µM (active) | 6.11 µM (active) |
